# Results reported in PubChem BioAssay (EPA / NIEHS).
# Records with an inconclusive call do not appear. Activity calls are given as the source filed them. The calls were made as follows: active = hit-call score of the fitted dose curve at least 0.9, where 1 is the maximum; inconclusive = response in the unintended direction; inactive = score below 0.9.
# Molecular target: Retinoic acid receptor RXR-alpha (Homo sapiens) (UniProt P19793)
# Test: ATG_RXRa_TRANS: Attagene TRANS-FACTORIAL HepG2 Assay for human Retinoid X Receptor alpha (RXRa) (AID 2283012)
# Method: ATG_TRANS is a cell-based, multiplexed-readout assay that uses HepG2, a human liver cell line, with measurements taken at 24 hours after chemical dosing in a 24-well plate.ATG_RXRa_TRANS is one of 30 assay component(s) measured or calculated from the ATG_TRANS assay. It is designed to make measurements of mRNA induction, a form of inducible reporter, as detected with fluorescence intensity signals by Reverse transcription polymerase chain reaction (RT-PCR) and Capillary electrophoresis technology.Data from the assay component ATG_RXRa_TRANS was analyzed into 1 assay endpoint. This assay endpoint, ATG_RXRa_TRANS, was analyzed in the positive analysis fitting direction relative to DMSO as the negative control and baseline of activity. Using a type of inducible reporter, measures of mRNA for gain-of-signal activity can be used to understand the reporter gene at the transcription factor-level as they relate to the gene RXRA. Furthermore, this assay endpoint can be referred to as a primary readout, because this assay has produced multiple assay endpoints where this one serves a reporter gene function. To generalize the intended target to other relatable targets, this assay endpoint is annotated to the nuclear receptor intended target family, where the subfamily is non-steroidal.
# Human liver HepG2 cells are transiently transfected with multiple reporter transcription units (MRTUs) in 6-well plates using FuGene 6 reagent (Roche; 3 ml FuGene/1 mg DNA). The MRTU constructs are regulated by a cis-regulating element (promoter). […] A major difference between the CIS and TRANS system is that in CIS activities of endogenous TFs are measured, whereas the TRANS assay evaluates changes in activities of exogenous, chimeric NR-Gal4 proteins. […] At the end of 24 hour incubation, total RNA was isolated using TriZol reagent (Invitrogen). The isolated RNA is then reverse-transcribed using oligo(dT) primer and Mo-MLV reverse transcriptase (Invitrogen) with DNAse I (Ambion) treatment for 30 min. The one-tenth of the produced cDNA was amplified by PCR using Taq DNA polymerase (Invitrogen) and two reporter sequence-specific primers. The PCR products were fluorescently labeled by primer extension with 6-arboxyfluorescein (6-FAM) 5'-labeled reporter sequence-specific primer (2 min at 95 C, 20 s at 68 C and 10 min at 72 C) and these products were digested with 5U of HpaI (New England Biolabs) for 2h at 37 C. The fragments were purified using Qiaquick PCR columns (Qiagen), analyzed on an ABI 3130xL genetic analyzer (Applied Biosystems) with peak positions identified by using a set of X-rhodamine (ROX)-labeled MapMarker1000 molecular weight standards (BioVentures). The raw capillary electrophoresis data was processed using Attagraph software (Attagene).
# Chain of Retinoic acid receptor RXR-alpha (Homo sapiens) (P19793 whole entry, looked up): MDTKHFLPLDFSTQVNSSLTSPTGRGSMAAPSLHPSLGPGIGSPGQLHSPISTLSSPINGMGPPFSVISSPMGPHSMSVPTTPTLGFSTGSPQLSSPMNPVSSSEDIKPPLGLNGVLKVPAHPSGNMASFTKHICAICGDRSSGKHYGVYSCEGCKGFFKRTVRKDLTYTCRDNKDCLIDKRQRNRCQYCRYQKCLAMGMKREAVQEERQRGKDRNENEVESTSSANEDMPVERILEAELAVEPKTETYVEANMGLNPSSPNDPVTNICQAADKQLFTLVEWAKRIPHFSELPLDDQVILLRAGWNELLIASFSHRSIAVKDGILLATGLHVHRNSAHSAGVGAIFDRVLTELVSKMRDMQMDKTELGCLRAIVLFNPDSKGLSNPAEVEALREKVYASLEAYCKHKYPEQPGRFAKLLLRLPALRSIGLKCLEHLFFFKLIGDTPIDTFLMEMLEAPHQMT
SMILES,outcome,AC50
CC1=C(Br)C(=O)C(Br)=C/C1=C(/c1ccccc1S(=O)(=O)O)c1cc(Br)c(O)c(Br)c1C,inactive,
C[C@H]1O[C@@H](O[C@H]2[C@@H](O)C[C@H](O[C@H]3[C@@H](O)C[C@H](O[C@H]4CC[C@@]5(C)[C@H](CC[C@@H]6[C@@H]5C[C@@H](O)[C@]5(C)[C@@H](C7=CC(=O)OC7)CC[C@]65O)C4)O[C@@H]3C)O[C@@H]2C)C[C@H](O)[C@@H]1O,inactive,
Cc1ccc(S(N)(=O)=O)cc1,inactive,
COc1cc([C@@H]2c3cc4c(cc3[C@@H](O[C@@H]3O[C@@H]5CO[C@@H](C)O[C@H]5[C@H](O)[C@H]3O)[C@H]3COC(=O)[C@H]23)OCO4)cc(OC)c1O,inactive,
OCC#CCO,inactive,
c1ccc(CCc2ccccc2)cc1,inactive,
CCC1(C)NC(=O)NC1=O (stereo not given),inactive,
O=C1OC[C@H](Cc2cccc(O)c2)[C@H]1Cc1cccc(O)c1,inactive,
c1ccc2cc(Nc3ccc(Nc4ccc5ccccc5c4)cc3)ccc2c1,inactive,
CC(C)(C)OC(=O)c1ccc(O)cc1,inactive,
CC(=O)CC(=O)Nc1ccccc1,inactive,
CC1CCC(C(C)C)C(O)C1 (stereo not given),inactive,
COS(=O)(=O)O,inactive,
O=[N+]([O-])c1ccc(O)cc1C(F)(F)F,inactive,
NCc1ccco1,inactive,
N[C@@H](Cc1cc(I)c(Oc2cc(I)c(O)c(I)c2)c(I)c1)C(=O)O,inactive,
C=C(C)[C@H]1CC=C(C)C(=O)C1,inactive,
CCCCCc1ccco1,inactive,
COc1cc(Cl)c(OC)cc1N,inactive,
COc1ccc(CCN2CCC(Nc3nc4ccccc4n3Cc3ccc(F)cc3)CC2)cc1,inactive,

SMILES,outcome,AC50
C=Cc1ccc(C(C)(C)C)cc1,inactive,
Nc1ccc(Cl)c([N+](=O)[O-])c1,inactive,
CCOCCOCCOCC,inactive,
CC(C)(C)CC(C)(C)c1ccc(OCCOCC[N+](C)(C)Cc2ccccc2)cc1,inactive,
CCO/C=C1\N=C(c2ccccc2)OC1=O,inactive,
CCc1ncc(C)[nH]1,inactive,
COc1ccc(N)c([N+](=O)[O-])c1,inactive,
O=C1OC(=O)c2c(Br)c(Br)c(Br)c(Br)c21,inactive,
CC(=O)C(C)O (stereo not given),inactive,
CCCCOCC,inactive,
CCc1cc(C(C)(C)C)c(O)c(C(C)(C)C)c1,,11.3 µM (active)
CC/C=C\CC/C=C/CO,inactive,
O=c1[nH]c(=O)c2cn[nH]c2[nH]1,inactive,
Clc1ccc(C(c2ccccc2Cl)C(Cl)Cl)cc1 (stereo not given),inactive,
CC(C)(C)c1ccc(C(=O)O)cc1,inactive,
CC(C)CCCCCCCCCCCCCCC(=O)O,inactive,
Cc1cc(C)nc(NS(=O)(=O)c2ccc(N)cc2)n1,inactive,
CCCCCC(C)=O,inactive,
Nc1ccc2cc(S(=O)(=O)O)cc(O)c2c1N=Nc1ccccc1C(F)(F)F,,78 µM (active)
CC(=O)c1c(C)c([N+](=O)[O-])c(C(C)(C)C)c([N+](=O)[O-])c1C,,6.93 µM (active)
